According to ChEMBL document CHEMBL3988442, “University of Dundee, Small-Polar-MMV Screening Library” (2021):
The whole screen tested about 48,000 compounds, of which about 13,000 (27%) showed an effect of 50% or more. The list shows a part of the results.

Test system: Wolbachia pipientis
Assay: Anti-Wolbachia Cell-Based Screen
Format: functional
Parameters: scale not given: in the data most compounds retested in dose-response had high values
Conditions: 5 µM

Point of comparison: Cc1csc(N2CCCN(C(=O)c3ccsc3)CC2)n1, “Percent Effect” value 30.07%. Against it:
- O=C(CCC1CC1)N1CCC(n2cc(C3(O)CCCC3)nn2)CC1 — lower, -0.3223%
- COc1ccc(C2(C(=O)N3C[C@@H](C(=O)O)[C@H](C(C)C)C3)CC2)cc1 — lower, 6.312%
- O=C(CS(=O)(=O)CC1CCCCC1)NC1CCCCNC1=O (stereo not given) — lower, -2.84%
- Cn1cnc2c1CCN(CC(=O)NC1CCCCNC1=O)C2 (stereo not given) — lower, 2.624%
- Cc1cc(C)n(CC(=O)NC2CCCCNC2=O)n1 (stereo not given) — lower, -5.953%
- O=C(CS(=O)(=O)Cc1ccc(F)cc1)NCc1ccccc1F — lower, -12.49%
- CC(C)CS(=O)(=O)CC(=O)NC1CCCCNC1=O (stereo not given) — higher, 105%
- O=C(CS(=O)(=O)c1ccccc1Cl)NC1CCCCNC1=O (stereo not given) — lower, 7.591%
- O=C1NCCCCC1NC(=O)C1(c2ccccc2)CCOCC1 (stereo not given) — lower, -10.73%
- O=C(CC1CCCCC1)NC1CCCCNC1=O (stereo not given) — higher, 129.3%
- Cc1ccccc1CS(=O)(=O)CC(=O)NC1CCCCNC1=O (stereo not given) — lower, 5.447%
- Cn1c(C2CC2)nc2c1CCN(CC(=O)NC1CCCCNC1=O)C2 (stereo not given) — lower, -7.835%
- O=C(CS(=O)(=O)Cc1ccc(F)cc1)NC1CCCCNC1=O (stereo not given) — higher, 104.6%
- O=C(CS(=O)(=O)Cc1ccccc1)NC1CCCCNC1=O (stereo not given) — higher, 109%
- CC1CCN(C)c2ccccc2N1C(=O)c1ccn(C)c(=O)c1 (stereo not given) — lower, -9.489%
- COc1cc(C)nc(N2CCN(C(=O)c3ccc[nH]3)CC2)n1 — lower, 4.964%
- N#Cc1ccc(N2CCC(c3nccn3Cc3cscn3)CC2)nc1 — lower, 4.95%
- COc1ccc(CN(Cc2nc(C)no2)C2CCCCC2)cc1OC — higher, 113.8%
- CC(C(=O)NC1CC1)S(=O)(=O)Cc1nc(Cc2ccccc2)no1 (stereo not given) — lower, -3.587%
- CCc1noc(CN(CCc2ccccc2)C2CCN(C)CC2)n1 — lower, 1.802%
- COc1cc(CO)ccc1OCc1nc(C2CC2)no1 — lower, 5.46%
- CCN(Cc1nc(Cc2ccccc2)no1)C1CC1 — higher, 93.91%
- COc1ccccc1CN(Cc1nc(C)no1)C1CC1 — higher, 102.6%
- CCc1noc(C(C)N(C)Cc2ccc(OC)c(OC)c2)n1 (stereo not given) — lower, 9.709%
- CN(Cc1ccc2c(c1)OCO2)Cc1nc(Cc2ccccc2)no1 — lower, -7.147%
- COc1ccccc1CN(Cc1nc(Cc2ccccc2)no1)C1CC1 — higher, 122.2%
- CCc1nc(CN(CCc2ccccc2)C2CCN(C)CC2)no1 — lower, 22.84%
- COc1ccccc1CN(Cc1nc2c(cnn2C)c(=O)[nH]1)C1CC1 — lower, 17.98%
- Cc1nnc(CN(Cc2ccccc2C(F)(F)F)C2CC2)o1 — lower, -10.33%
- CCCN1CC2(CCN(C)CC2)CC1C(=O)NCCn1nc(C)nc1C (stereo not given) — lower, -19.15%
- O=C(CCn1cncn1)NCC1CCS(=O)(=O)C1 (stereo not given) — lower, 0.07359%
- CCN(CC)CCSc1ncnc2[nH]ncc12 — lower, -13.76%
- Cc1cc(C(=O)NC(CC(C)C)C(=O)Nc2cc[nH]n2)c(C)o1 (stereo not given) — lower, 2.286%
- CC(C)c1noc(CN(Cc2ccccc2F)C2CC2)n1 — lower, 5.507%
- COc1ccccc1CCc1nc(CC2CCN(C)CC2)no1 — lower, 0.6251%
- COc1ccccc1CN(Cc1nc(CC(C)C)no1)C1CC1 — higher, 68.8%
- CC(CCc1ccccc1F)C(=O)NS(C)(=O)=O (stereo not given) — lower, -12.84%
- Cc1nc(C)n(C2CCCN(C(=O)CCOCC(C)C)C2)n1 (stereo not given) — higher, 96.93%
- Cc1nc(C)n(C2CCCN(C(=O)c3cnc[nH]3)C2)n1 (stereo not given) — lower, 5.274%
- Cc1nc(C)n(C2CCCN(C(=O)CCOC(C)C)C2)n1 (stereo not given) — higher, 104.7%
- Cc1nc(C)n(C2CCCN(C(=O)c3csc(C(C)C)n3)C2)n1 (stereo not given) — lower, -3.924%
- CC(NC(N)=O)C(=O)N(C)Cc1cccc(C(F)(F)F)c1 (stereo not given) — lower, -8.418%
- O=C1CC(NCc2cnc(-c3cccs3)nc2)CN1c1ccccc1 (stereo not given) — lower, 9.928%
- Cn1ncc2c(N3CCN(C(=O)c4ccsc4)CC3)ncnc21 — higher, 110.5%
- CCc1nsc(N2CCCN(C(=O)c3ccsc3)CC2)n1 — lower, 9.27%
- Cn1nc(C#N)c2c1CN(C(=O)c1ccsc1)CCC2 — lower, -3.731%
- Cn1ncc2c(=O)[nH]c(N3CCN(C(=O)c4ccsc4)CC3)nc21 — lower, 8.888%
- Cc1nc(N2CCN(C(=O)c3ccccc3)CC2)c2cnn(C)c2n1 — higher, 113.9%
- Cc1nc(N2CCN(C(=O)c3ccc(O)cc3)CC2)c2cnn(C)c2n1 — lower, 3.35%
- Cc1nc(N2CCCN(C(=O)c3ccsc3)CC2)c2cnn(C)c2n1 — higher, 93.06%
- Cc1nc(N2CCN(C(=O)c3ccsc3)CC2)c2cnn(C)c2n1 — lower, 2.047%
- Cc1nc(N2CCN(C(=O)c3ccccc3)CC2)c2c(n1)c(C)nn2C — higher, 38.43%
- Cc1ncnc2c1CCN(C(=O)c1ccsc1)CC2 — lower, -12.52%
- Cn1ncc2c(N3CCCN(C(=O)c4ccsc4)CC3)ncnc21 — higher, 109.6%
- CN(C)CCn1c(=O)oc2ccc(NC(=O)CC(C)(C)C)cc21 — lower, 14.89%
- Cc1ccc(NC(C)C(=O)NCc2cccs2)cc1C (stereo not given) — lower, -16.27%
- CCOc1ccc2ccccc2c1CNCC1CCS(=O)(=O)C1.Cl (stereo not given) — lower, -1.499%
- CCOc1ccnc(N2CCN(C(=O)C(C)(C)C#N)CC2)n1 — lower, 0.4658%
- COc1cc(CN(C)C(=O)NCc2cccnc2OC)ccc1SC — lower, -20.02%
- Cc1cc(CS(=O)(=O)C(C)c2ccc(F)cc2)on1 (stereo not given) — lower, -4.028%
- COc1ccc(CNC2CCN(c3ccccc3)C2)c(OC)c1OC (stereo not given) — lower, -16.13%
- O=C(c1ccnc(-n2ccnc2)c1)N1CCCC(n2cccn2)C1 (stereo not given) — higher, 103.2%
- O=C(c1ccnc(-n2ccnc2)c1)N1CCCC(n2ccnc2)C1 (stereo not given) — higher, 100.2%
- Cc1nccn1C1CCCN(C(=O)c2ccnc(-n3ccnc3)c2)C1 (stereo not given) — higher, 102.3%
- Cc1nccn1C1CCCN(C(=O)c2cccc(Cn3ccnc3)c2)C1 (stereo not given) — higher, 99.35%
- CN(C)c1cc(C(=O)N2CCCC(n3cccn3)C2)ccn1 (stereo not given) — lower, -2.177%
- O=C(c1cccc(Cn2ccnc2)c1)N1CCCC(n2ccnc2)C1 (stereo not given) — lower, 0.5166%
- O=C(c1ccc(-n2ccnc2)nc1)N1CCCC(n2cccn2)C1 (stereo not given) — lower, -14.33%
- CC(C)n1ccnc1CN1CCOC(CC2CCCCC2)C1 (stereo not given) — lower, 1.186%
- CCc1ccc(-c2cn(CCSc3ncn[nH]3)nn2)nc1 — lower, 2.471%
- Cn1nnnc1SCCNC(=O)C1CCN(C(=O)C2CCC2)CC1 — lower, 1.92%
- CC(C)[C@H]1CN(CC2CCC2)C[C@@H]1NC(=O)c1ccc(=O)[nH]c1 — lower, 7.651%
- CN(C)C(=O)c1nc(CN2C(=O)OC[C@@H]2c2ccccc2)no1 — lower, 1.255%
- O=C(CN1CCS(=O)(=O)CC1)NC1CCCc2ccccc21 (stereo not given) — lower, 8.057%
- CCN(CCO)Cc1cn(-c2cccc(F)c2)nc1-c1ccc(C)o1 — lower, 11.71%
- O=C1CN(Cc2nnc(-c3ccc(Cl)cc3)o2)CCN1 — lower, -10.36%
- c1ccc2c(c1)CC(N1CCCC(NCc3cccc4nonc34)C1)C2 (stereo not given) — lower, -10.52%
- CCN(CCn1cccn1)C(=O)CN1C(=O)OC[C@@H]1c1ccccc1 — lower, -1.306%
- CS(=O)(=O)N1CCCC1CS(=O)(=O)c1ccccc1 (stereo not given) — higher, 121.3%
- CS(=O)(=O)N1CCCCC1CCc1ccc(O)cc1 (stereo not given) — lower, 6.219%
- O=S(=O)(CC1CCCN1S(=O)(=O)C1CC1)c1ccccc1 (stereo not given) — higher, 115.6%
- NC1CCCCN(Cc2ccccc2CS(=O)(=O)c2ccccc2)C1 (stereo not given) — lower, -12.21%
- Cc1nccn1CC1CCCN1S(=O)(=O)Cc1ccccc1 (stereo not given) — lower, -11.24%
- O=S(=O)(c1cccnc1)N1CCN(CC(O)c2ccccc2)CC1 (stereo not given) — lower, 2.359%
- O=C(CC1CCCN1S(=O)(=O)N1CCCCC1)c1cccs1 (stereo not given) — lower, -4.447%
- O=S(=O)(CC1CCCN1S(=O)(=O)c1cccnc1)c1ccccc1 (stereo not given) — higher, 115.5%
- O=S(=O)(c1cccnc1)N1CCCC1COc1ccccc1 (stereo not given) — lower, -14.29%
- CS(=O)(=O)c1ccc(-c2c[nH]c([C@@H]3COCCN3)n2)cc1 — lower, 22.57%
- COc1ccc(OC)c2c(C)cc(N(C)Cc3cc(C)on3)nc12 — lower, -2.431%
- Cc1nc2cc(=O)[nH]n2c(C)c1CC(=O)Nc1ccc2ccccc2n1 — lower, -9.33%
- COc1cccc(-c2noc(C3CCN(CC4CCCCC4)C3)n2)c1.Cl (stereo not given) — higher, 96.8%
- COc1cccc(-c2cccc(CN3C[C@@H]4CC[C@H](C3)N(C)C4=O)c2)c1 — lower, 5.514%
- COc1cccc(-c2noc(C3CCN(Cc4ccncc4)C3)n2)c1 (stereo not given) — higher, 126.2%
- c1ccc(-c2noc(C3CCN(CCn4cccn4)CC3)n2)cc1 — lower, 4.986%
- COc1cccc(-c2noc(C3CCN(CC(N)=O)C3)n2)c1 (stereo not given) — higher, 113.2%
- COc1cccc(COC(C)C(=O)NC2CCN(CC(N)=O)CC2)c1 (stereo not given) — lower, -5.378%
- CCS(=O)(=O)c1ccc2oc([C@H]3CCN(CC4CCCCC4)C3)nc2c1 — lower, -4.53%
- Cc1cccc(-c2noc([C@@H]3C[C@@H](O)CN3C3CCOCC3)n2)c1 — lower, -7.928%
- COc1cccc(-c2noc(C3CCN(Cc4ccc(C)cc4)C3)n2)c1.Cl (stereo not given) — higher, 91%
- COc1cccc(-c2noc(C3CCN(Cc4cccs4)C3)n2)c1.Cl (stereo not given) — lower, 4.787%
- Cc1c(NC(C)C(C)C)cccc1C(=O)NCc1cnn(C)c1 (stereo not given) — lower, 6.886%
- COC(=O)c1sccc1S(=O)(=O)NCC1(O)CCOc2ccccc21 (stereo not given) — lower, -4.679%
- CCOC(=O)CN1CCC(NC(=O)OC(C)(C)C)CC1 — lower, -0.4465%
- COc1cccc([C@@H](C)n2ccnc2-c2cc3n(n2)CCNC3)c1 — lower, -10.36%
